The panel holds about 83,000 compounds, 20% with a hit somewhere; the sample as a whole holds those more often.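 Negative percent growth values reflect cell death: -40 means 40% of the cells present at the start died, and -100 means all died.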 A number with no mark means an inactive call. Active and inactive are the calls of the source. Rule for the calls: active = growth percent below 10; inactive = the rest.

Test systems include NCI-H23 lung; NCI-H226 lung; NCI-H322M lung; HOP-62 NSCLC; NCI-H460 lung; HOP-92 NSCLC; NCI-H522 lung; A549/ATCC NSCLC; 786-0 renal; COLO 205 colon; DU-145 prostate; K-562 leukemia; MALME-3M melanoma; MDA-MB-231 breast; RXF 393 renal; SF-268 CNS; SF-295 CNS; SF-539 CNS; UACC-257 melanoma; M14 melanoma.
Experiment in all cases: NCI-60 one-dose screen, 48 h (100 = growth as untreated, 0 = no growth, -100 = all killed)
Holding throughout (settings): 10 µM unless noted

Turning to `CCN(CC)CCCC(C)Nc1c2ccc(C)cc2nc2ccc(OC)cc12` (stereo not given), the growth with NCI-H23 lung is 41.8%; in the test on NCI-H226 lung, 42.4%; in the test with NCI-H322M lung, 10.9%; in the test with HOP-62 NSCLC, 45%; with NCI-H460 lung it was -44.3% (active); in the test with HOP-92 NSCLC it was 40.8%. Further, the growth in the test on NCI-H522 lung is 51.1%; in the test on A549/ATCC NSCLC, 14.7%; with 786-0 renal, 33%; in the test with COLO 205 colon it was -40.4% (active); in the test on DU-145 prostate, 4.05% (active); in the test on K-562 leukemia it was 4.22% (active). For the same compound, the growth in the test on MALME-3M melanoma is 53.3%; with MDA-MB-231 breast, 41.9%; with RXF 393 renal, 23.7%; in the test with SF-268 CNS, 39.4%; with SF-295 CNS, 8.67% (active); with SF-539 CNS, 10.2%. Also, the growth with UACC-257 melanoma was -76% (active); in the test with M14 melanoma, -10.2% (active).
`CC(C)(C)c1cc(C(=O)Nc2ccc(C(=O)NCCN)cc2)cc(C(C)(C)C)c1`: the growth in the test with NCI-H23 lung is 85%; in the test with NCI-H226 lung, 84.2%; in the test on NCI-H322M lung it was 58.3%; in the test with HOP-62 NSCLC, 67%; with NCI-H460 lung it was 3.53% (active); in the test with HOP-92 NSCLC, 26.1%. Further, the growth in the test on NCI-H522 lung was 40.3%; in the test on A549/ATCC NSCLC, 39.3%; in the test with 786-0 renal, 32.2%; in the test with COLO 205 colon it was -77.7% (active); in the test with DU-145 prostate, 40.5%; with K-562 leukemia it was -42.5% (active). The growth in the test on MALME-3M melanoma is 15.1%; with MDA-MB-231 breast, -43.7% (active); in the test with RXF 393 renal, 19.5%; in the test on SF-268 CNS, 57%; with SF-295 CNS, 36.4%; in the test with SF-539 CNS, -52.8% (active). The growth is 68.6% with UACC-257 melanoma and -71% (active) in the test on M14 melanoma.
For the compound `O=C(N=c1n(-c2ccccc2)nc2n1CCN2C1=NCCN1C(=O)c1ccc(Cl)cc1)c1ccc(Cl)cc1`, the growth in the test with NCI-H23 lung is 75.9%; in the test on NCI-H226 lung, 93.2%; in the test on NCI-H322M lung, 86.9%; in the test with HOP-62 NSCLC, 93.5%; with NCI-H460 lung, 60.6%; in the test with HOP-92 NSCLC, 120%. For the same compound, the growth is 64.2% in the test on NCI-H522 lung; 65.4% in the test on A549/ATCC NSCLC; 83.1% with 786-0 renal; 75.1% in the test with COLO 205 colon; 92.2% with DU-145 prostate; 47.1% in the test on K-562 leukemia. The growth in the test on MALME-3M melanoma is 91.2%; in the test on MDA-MB-231 breast it was 82.4%; in the test with RXF 393 renal, 48.6%; with SF-268 CNS, 72.9%; in the test with SF-295 CNS it was 86.2%; with SF-539 CNS, 80.2%. In addition, the figures for the growth in the test with UACC-257 melanoma and in the test with M14 melanoma were 103% and 62.5%, respectively.
Regarding `CSc1nc(=S)c2nc(SC)n(-c3ccccc3)c2[nH]1`, the growth was 103% in the test with NCI-H23 lung; 90.8% with NCI-H226 lung; 96.8% with NCI-H322M lung; 85.5% with HOP-62 NSCLC; 95.5% in the test on NCI-H460 lung; 77.6% in the test with HOP-92 NSCLC. Further, the growth with NCI-H522 lung is 70.1%; with A549/ATCC NSCLC it was 97.8%; with 786-0 renal it was 101%; with COLO 205 colon it was 101%; in the test on DU-145 prostate, 108%; in the test with K-562 leukemia it was 98.5%. In addition, the growth in the test with MALME-3M melanoma is 109%; in the test with MDA-MB-231 breast it was 105%; in the test on RXF 393 renal it was 108%; with SF-268 CNS, 96.4%; with SF-295 CNS it was 105%; in the test on SF-539 CNS it was 103%. Further, the growth is 96.3% in the test with UACC-257 melanoma and 102% in the test on M14 melanoma.
Turning to `CCN=C1C=CC(=C(c2ccc(N(CC)CC)cc2)c2ccc(N(CC)CC)cc2)c2ccccc21`, the growth was -53.5% (active) in the test with NCI-H23 lung; -58.3% (active) in the test on NCI-H226 lung; -38.9% (active) with NCI-H322M lung; -71.8% (active) in the test on HOP-62 NSCLC; -72% (active) in the test with NCI-H460 lung; -72.8% (active) in the test with HOP-92 NSCLC. Further, the growth was -65.5% (active) in the test with NCI-H522 lung; -59.8% (active) in the test on A549/ATCC NSCLC; -64.3% (active) in the test with 786-0 renal; -90.7% (active) in the test on COLO 205 colon; -96.5% (active) in the test on DU-145 prostate; -13.6% (active) in the test on K-562 leukemia. In addition, the growth is -82.6% (active) with MALME-3M melanoma; -8.34% (active) in the test on MDA-MB-231 breast; -74.4% (active) in the test on RXF 393 renal; -18.6% (active) with SF-268 CNS; -80.9% (active) in the test with SF-295 CNS; -82.9% (active) in the test with SF-539 CNS. Also, the growth in the test with UACC-257 melanoma was -69.9% (active); in the test with M14 melanoma it was -67% (active).
As for `C#C[C@]1(O)CC[C@H]2[C@@H]3CC=C4c5nc(Nc6ccc(OC)cc6OC)sc5CC[C@]4(C)[C@H]3CC[C@@]21C`, the growth is 34.6% in the test on NCI-H23 lung; 24.2% with NCI-H226 lung; 37% with NCI-H322M lung; -11.5% (active) with HOP-62 NSCLC; 12.4% in the test with NCI-H460 lung; 10.4% with HOP-92 NSCLC. Besides, the growth in the test with NCI-H522 lung was 23%; in the test with A549/ATCC NSCLC, 9.68% (active); with 786-0 renal, -54.7% (active); in the test with COLO 205 colon it was -43.2% (active); in the test with DU-145 prostate, 39%; in the test with K-562 leukemia, 6.12% (active). Moreover, the growth is -21.8% (active) in the test with MALME-3M melanoma; 1.72% (active) with MDA-MB-231 breast; -60% (active) in the test on RXF 393 renal; 4.95% (active) in the test on SF-268 CNS; -66.3% (active) in the test on SF-295 CNS; -59.5% (active) in the test on SF-539 CNS. Further, the figures for the growth in the test with UACC-257 melanoma and in the test with M14 melanoma were -20.3% (active) and -41.4% (active), respectively.
For the compound `COc1ccc(-c2cc(-c3ccc(Cl)cc3)nc(SCCCCCCC(=O)NO)n2)cc1`, the growth with NCI-H23 lung was 8.94% (active); in the test with NCI-H226 lung, 19.7%; with NCI-H322M lung, 39.5%; in the test with HOP-62 NSCLC, 7.61% (active); in the test with NCI-H460 lung, 14.9%; with HOP-92 NSCLC, 23.7%. Further, the growth was 10.4% in the test on NCI-H522 lung; 13% with A549/ATCC NSCLC; 27.4% with 786-0 renal; 35.6% in the test with COLO 205 colon; 24.6% in the test on DU-145 prostate; 20.1% in the test with K-562 leukemia. For the same compound, the growth in the test with MALME-3M melanoma is 11.7%; with MDA-MB-231 breast, 45.8%; in the test on RXF 393 renal, -0.367% (active); in the test with SF-268 CNS it was 31.7%; with SF-295 CNS, 36.3%; in the test with SF-539 CNS, 34.8%. Besides, the growth in the test on UACC-257 melanoma is 23%; in the test with M14 melanoma, 22.3%.
